HSF1 activator: increases HSF-1 driven luciferase reporter signal; NIH3T3-HGL HSF-1 luciferase reporter, MG132, 8 h; 100% = twice DMSO control signal; activation, % at 9 µM; 1.7% of 300,000 active; AID 504408;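 active = mean replicate activation of at least 50% with a set share of replicates each reaching 50%; inconclusive = only one of those two conditions met; inactive = mean below 50% and too few replicates reaching it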;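 also: 0% = median of the neutral control wells and 100% = twice that signal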
Wnt bcat act: Wnt/beta-catenin pathway activation | 1.2% of 300,000 active | Wnt/beta-catenin reporter cell assay, activator, plate reader | AID 743398 | activation, % at 9.35 µM; in the data active = activation above about 30%, passing the limit was not always enough; inconclusive = no clear call, values can overlap the other calls;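 also: 0% = neutral control wells and 100% = positive control wells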
HSF1 inhib: HSF1 inhibition | AID 2098 | NIH3T3-HGL HSE-luciferase, MG132-induced, luminescence 8 h; hits give low values | activity change, negative = inhibition, % at 7.5 µM (by protocol) | 0.77% of 300,000 active;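 active = more than half of replicate wells show activity change below -50%, luminescence cut by over half; inconclusive = some wells, but at most half, below -50%; inactive = no replicate well below -50%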;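 also: luciferase reports HSF-1 transcriptional activity via heat shock element; 0% = median of DMSO wells and -100% = zero luminescence signal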
esBAF inh: inhibitors of esBAF chromatin remodeling in mouse ES cells. Bmi1-luciferase knock-in reporter, 24 h; 100% = twice the neutral-well signal. reporter increase, % at 12.5 µM. 2% of 350,000 active. AID 602393; in the data active = activation above about 40%; inconclusive = no clear call, values can overlap the other calls;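 also: 0% = median of the plate's neutral control wells and 100% = double that signal; a rise in the Bmi1 reporter signal indicates esBAF inhibition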
MITF act: MITF TRPM1 promoter activation in melanoma cells. activation, % at 12.5 µM. SK-MEL-5 TRPM1-promoter luciferase, 24 h; % of positive control, neutral wells = 0. 0.75% of 300,000 active. AID 588334;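 active = mean activation of at least 80% with every replicate also reaching 80%; inconclusive = mean reaches 80% but some replicate falls short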;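 also: 0% = neutral control wells and 100% = parthenolide positive control wells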
The depositor's hits bear a star; ! = not confirmed by another sample. A selection: hits, their analogues and other compounds. The true share with any hit is near 3.8%.

Results for Cc1ccc(S(=O)(=O)NC(=O)Nc2ccc(Cl)cn2)cc1 ?
HSF1 activator: 6; Wnt bcat act: -1; HSF1 inhib: -5; esBAF inh: -7; MITF act: 4

What do the screens show for `CC(C)Oc1cccc(-c2cc(C(=O)N3CCN(c4ncccn4)CC3)c3ccccc3n2)c1`?
HSF1 activator: 16; Wnt bcat act: -6; HSF1 inhib: 1; esBAF inh: 60*; MITF act: 51

What do the screens show for `CO[C@H]1CC[C@H]2CCOc3ccc(C#N)cc3C(=O)N(C)C[C@H](C)C(=O)N(C)C[C@@H]1O2`?
esBAF inh: 4

What do the screens show for `COc1ccc(C2C(C(C)=O)=C(O)C(=O)N2c2ccccn2)cc1` (configuration not stated)?
HSF1 activator: 15; Wnt bcat act: 1; HSF1 inhib: -1; esBAF inh: 17; MITF act: 3

What do the screens show for `Cc1ccc(NC(=O)C(=O)NCCCN2CCCC2=O)cc1`?
HSF1 activator: 33; Wnt bcat act: 43*; HSF1 inhib: 11; MITF act: 56

How did Cc1cc(OCc2ccc(C(=O)NN=C3CCCC3)cc2)ccc1Cl do in these assays?
HSF1 activator: 36; Wnt bcat act: 46*; HSF1 inhib: 3; MITF act: 27

How did C[C@@H]1CCCCO[C@@H](CN(C)Cc2ccc(C(=O)O)cc2)[C@@H](C)CN([C@@H](C)CO)C(=O)c2cc(NS(=O)(=O)c3ccc(F)cc3)ccc2O1 do in these assays?
esBAF inh: -6

Results for CN1CCN(C(=O)C[C@@H]2CC[C@H]3[C@@H](COC[C@@H](O)CN3Cc3cccc(Cl)c3)O2)CC1 ?
esBAF inh: 2

Results for Cc1ccc(C2N(c3ccccc3)C(=S)N3CCCN23)cc1 (configuration not stated) ?
HSF1 activator: -86; HSF1 inhib: -82*; esBAF inh: 1; MITF act: 2

How did CN(C)C(=O)[C@@H]1[C@@H](CO)[C@@H]2Cn3c(ccc(C4=CCCCC4)c3=O)[C@@H]2N1CC1CC1 do in these assays?
esBAF inh: -5

What do the screens show for `CCOc1ccccc1CNC(=O)CCn1ccc2cc(S(=O)(=O)N3CCCCC3)ccc21`?
HSF1 activator: -80; Wnt bcat act: 0; HSF1 inhib: -73*; esBAF inh: 7; MITF act: -10

Results for COc1ccc(CN(C)C[C@@H]2OCCCC[C@@H](C)Oc3ccc(NC(=O)CCCN(C)C)cc3C(=O)N([C@@H](C)CO)C[C@H]2C)cc1 ?
esBAF inh: 1

What do the screens show for `CNC(=O)C[C@@H]1CC[C@H]2[C@@H](COc3ccc(NC(=O)c4cc(F)cc(F)c4)cc3C(=O)N2C)O1`?
esBAF inh: 2

What do the screens show for `CC(=O)c1sc(N/N=C\c2ccccc2O)nc1C`?
HSF1 activator: 56*; Wnt bcat act: 21; HSF1 inhib: 26; esBAF inh: 17; MITF act: 76

How did COc1cccc(C#CC2=CC(=O)CC(C)(C)C2)c1 do in these assays?
Wnt bcat act: -2; esBAF inh: 134*

How did O=C(C[C@@H]1C=C[C@H](NC(=O)c2ccccn2)[C@@H](CO)O1)NCc1cc(F)cc(F)c1 do in these assays?
esBAF inh: 3

How did CC(C)(C)c1ccc(/C=N/Nc2ccc(C(=O)O)cc2)cc1 do in these assays?
HSF1 activator: -87; HSF1 inhib: -86*; MITF act: -91

How did Cc1cc(C(C)(C)C)oc1C(=O)N(CC(=O)NC1CCCC1)c1c(C)cccc1C do in these assays?
HSF1 activator: -58; Wnt bcat act: -2; HSF1 inhib: -53*; MITF act: -5

How did C=CCN=C1CC(C)(C)CC(=O)/C1=C(/O)CCC(=O)OC do in these assays?
HSF1 activator: 6; HSF1 inhib: -5; MITF act: 5

How did CN1CCN(C(=O)c2ccc(CS(=O)(=O)c3c(Cl)cccc3Cl)o2)CC1 do in these assays?
HSF1 activator: -9; Wnt bcat act: -7; HSF1 inhib: -2; esBAF inh: 1; MITF act: 2

What do the screens show for `CCOC(=O)c1cnc2c(-c3ccccc3)cnn2c1C`?
HSF1 activator: 42; Wnt bcat act: 56*; HSF1 inhib: 14; MITF act: 73

How did Cc1ccc(NC(=O)Cc2c(C(=O)O)n(C)c3ccccc23)cc1F do in these assays?
HSF1 activator: -6; Wnt bcat act: -1; HSF1 inhib: -5; MITF act: 7

How did Cc1csc(N/N=C/c2c(F)cccc2Cl)n1 do in these assays?
HSF1 activator: 8; Wnt bcat act: 8; HSF1 inhib: -2; esBAF inh: 45*; MITF act: 19

How did CNC(=O)C[C@@H]1CC[C@@H]2[C@H](COC[C@@H](O)CN2C(=O)Nc2cccc(OC)c2)O1 do in these assays?
esBAF inh: -3

How did COc1ccc(NC(=O)Nc2cccc3c2O[C@@H](CN(C)C(=O)Nc2ccc(OC)cc2)[C@H](C)CN([C@H](C)CO)C3=O)cc1 do in these assays?
esBAF inh: -6

Results for COc1ccccc1C(=O)Nc1ccc2c(c1)OC[C@@H](C)N(C)C[C@H](C)[C@H](OC)CN(C)C2=O ?
esBAF inh: 1

Results for CCOC(=O)c1sc(Nc2ccccc2)nc1C ?
HSF1 activator: 35; HSF1 inhib: 20; esBAF inh: 78*; MITF act: 94*

What do the screens show for `COc1ccc(S(=O)(=O)Nc2ccccc2OC)cc1NC(=O)Cc1cccs1`?
HSF1 activator: 3; Wnt bcat act: -2; HSF1 inhib: -1; esBAF inh: 3; MITF act: -14

What do the screens show for `CO/N=C/c1ccc(Oc2ccc([N+](=O)[O-])cc2[N+](=O)[O-])c(OC)c1`?
HSF1 activator: 9; Wnt bcat act: -2; HSF1 inhib: 6; MITF act: -6

Results for O=C(NNC(=S)Nc1ccccc1C(F)(F)F)c1ccc(Br)o1 ?
Wnt bcat act: -1; MITF act: 0

How did C[C@]12CC[C@H]3C(=CCc4cc(O)ccc43)[C@@H]1CCC2=O do in these assays?
HSF1 activator: 5; Wnt bcat act: 0; HSF1 inhib: 8; esBAF inh: 31*!; MITF act: 37

How did CC(C)C#Cc1cnc2c(c1)C(=O)N([C@H](C)CO)C[C@H](C)[C@H](CN(C)C(=O)Nc1cccc(F)c1)O2 do in these assays?
esBAF inh: -18

Results for N#C/C(=C/c1ccc(N2CCOCC2)o1)C(=O)Nc1ccccc1 ?
HSF1 activator: 35; Wnt bcat act: 50*; HSF1 inhib: 21; esBAF inh: 36; MITF act: 58

Results for COc1ccc(C2NC(=O)CCC2[N+](=O)[O-])c(OC)c1 (configuration not stated) ?
HSF1 activator: 56*; Wnt bcat act: 3; HSF1 inhib: 16; esBAF inh: -3

Results for Cc1ccsc1C(=O)N/N=C/c1ccc2c(c1)OCO2 ?
HSF1 activator: 52*; Wnt bcat act: 21; HSF1 inhib: 13; MITF act: 12

What do the screens show for `O=C(CSc1nnc(-c2cccs2)o1)c1cccs1`?
HSF1 activator: 38; HSF1 inhib: 13; esBAF inh: 104*; MITF act: inconclusive

How did Cc1cccc(C(=O)Nc2ccc(C(=O)/C=C/c3ccncc3)cc2)c1 do in these assays?
HSF1 activator: 92*; Wnt bcat act: 7; HSF1 inhib: 75; esBAF inh: 22; MITF act: -55
